# Results reported in PubChem BioAssay AID1159580 (chemical genetic matrix, 2015).
# “And” between values parts separate entries of the source, which are not always exact repeats. Equal entries are not always repeated. Hit rate of the full screen: of about 5,500 compounds, about 2,000 (36%) were called active. About 18% were inconclusive and are not listed. Some of the results follow. Unmarked numbers belong to inactive results. No stated cut-off is given here; in the data, active means normalized growth mostly below about 0.91 (no sharp cut-off); inconclusive means no clear call, values can overlap the other calls; inactive means mostly above about 0.92.
# Test: chemical genetic growth profiling, strain panel (AID 1159580);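 further: tested at 20 µM; growth read once vehicle control cultures reached saturation at 30 °C; 1 = growth at the plate median or of vehicle wells; lower values mean less growth of the strain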
# Conditions: S. cerevisiae deletion strains, growth OD
smiles,measurement,setting,value
CCCCCCCCCCCC[C@H](C(=O)O)[C@@H](C)C(=O)O,normalized growth,"locus YAL013W, strain DEP1, hits give low values",0.992
same,normalized growth,"locus YAL021C, strain ccr4, hits give low values",1.02
same,normalized growth,"locus YAL026C, strain drs2, hits give low values",0.952
same,normalized growth,"locus YAL030W, strain snc1, hits give low values",0.984
same,normalized growth,"locus YBL061C, strain skt5, hits give low values",0.982
same,normalized growth,"locus YBR009C, strain hhf1, hits give low values",0.994
same,normalized growth,"locus YBR021W, strain FUR4, hits give low values",0.995
same,normalized growth,"locus YBR023C, strain chs3, hits give low values",0.982
same,normalized growth,"locus YBR171W, strain sec66, hits give low values",0.936
same,normalized growth,"locus YBR229C, strain ROT2, hits give low values",0.993
same,normalized growth,"locus YBR231C, strain swc5, hits give low values",0.986
same,normalized growth,"locus YBR279W, strain paf1, hits give low values",0.976
same,normalized growth,"locus YCL011C, strain gbp2, hits give low values",0.995
same,normalized growth,"locus YCL016C, strain dcc1, hits give low values",0.996
same,normalized growth,"locus YCL029C, strain bik1, hits give low values",1.02
same,normalized growth,"locus YCL061C, strain MRC1, hits give low values",0.963
same,normalized growth,"locus YCL069W, strain vba3, hits give low values",0.975
same,normalized growth,"locus YCR088W, strain abp1, hits give low values",0.976
same,normalized growth,"locus YDL005C, strain med2, hits give low values",0.995
same,normalized growth,"locus YDL035C, strain GPR1, hits give low values",0.995
same,normalized growth,"locus YDL040C, strain nat1, hits give low values",0.977
same,normalized growth,"locus YDL074C, strain BRE1, hits give low values",0.986
same,normalized growth,"locus YDL101C, strain DUN1, hits give low values",1.02
same,normalized growth,"locus YDL134C, strain PPH21, hits give low values",0.993
same,normalized growth,"locus YDL185W, strain tfp1, hits give low values",1.03
same,normalized growth,"locus YDL192W, strain arf1, hits give low values",1.01
same,normalized growth,"locus YDR001C, strain nth1, hits give low values",0.966
same,normalized growth,"locus YDR069C, strain doa4, hits give low values",0.999
same,normalized growth,"locus YDR101C, strain arx1, hits give low values",1.01
same,normalized growth,"locus YDR137W, strain rgp1, hits give low values",0.929
same,normalized growth,"locus YDR150W, strain NUM1, hits give low values",0.998
same,normalized growth,"locus YDR159W, strain sac3, hits give low values",0.902
same,normalized growth,"locus YDR162C, strain NBP2, hits give low values",1.01
same,normalized growth,"locus YDR195W, strain ref2",0.98
same,normalized growth,"locus YDR297W, strain sur2, hits give low values",0.976
same,normalized growth,"locus YDR318W, strain mcm21, hits give low values",1.02
same,normalized growth,"locus YDR334W, strain swr1, hits give low values",0.985
same,normalized growth,"locus YDR335W, strain msn5, hits give low values",0.986
same,normalized growth,"locus YDR388W, hits give low values",1.01
same,normalized growth,"locus YDR392W, strain spt3, hits give low values",0.832
same,normalized growth,"locus YDR502C, strain sam2, hits give low values",1.02
same,normalized growth,"locus YEL003W, strain gim4, hits give low values",0.995
same,normalized growth,"locus YEL037C, strain rad23, hits give low values",0.976
same,normalized growth,"locus YEL061C, strain CIN8 (second series), hits give low values",0.957
same,normalized growth,"locus YEL061C, strain CIN8, hits give low values",0.988
same,normalized growth,"locus YER015W, strain faa2, hits give low values",0.985
same,normalized growth,"locus YER016W, strain bim1, hits give low values",0.984
same,normalized growth,"locus YER110C, hits give low values",1
same,normalized growth,"locus YER111C, strain swi4, hits give low values",0.938
same,normalized growth,"locus YER155C, strain BEM2 (second series), hits give low values",0.874
same,normalized growth,"locus YER155C, strain BEM2, hits give low values",0.979
same,normalized growth,"locus YER167W, strain BCK2, hits give low values",1.01
same,normalized growth,"locus YFR010W, strain ubp6, hits give low values",1.02
same,normalized growth,"locus YGL078C, strain dbp3, hits give low values",0.98
same,normalized growth,"locus YGL086W, strain mad1, hits give low values",1.01
same,normalized growth,"locus YGL167C, strain pmr1, hits give low values",0.943
same,normalized growth,"locus YGL173C, strain kem1, hits give low values",0.958
same,normalized growth,"locus YGL227W, strain vid30, hits give low values",0.975
same,normalized growth,"locus YGL240W, strain doc1, hits give low values",0.979
same,normalized growth,"locus YGL248W, strain PDE1, hits give low values",1
same,normalized growth,"locus YGL253W, strain hxk2, hits give low values",0.976
same,normalized growth,"locus YGR078C, strain PAC10, hits give low values",1.01
same,normalized growth,"locus YGR135W, strain pre9, hits give low values",1.01
same,normalized growth,"locus YGR229C, strain SMI1, hits give low values",0.999
same,normalized growth,"locus YGR252W, strain gcn5, hits give low values",1.05
same,normalized growth,"locus YHR013C, strain ard1, hits give low values",1.01
same,normalized growth,"locus YHR027C, strain rpn1, hits give low values",0.984
same,normalized growth,"locus YHR030C, strain SLT2, hits give low values",0.993 and 0.941
same,normalized growth,"locus YHR079C, strain IRE1 (second series), hits give low values",1
same,normalized growth,"locus YHR079C, strain IRE1, hits give low values",0.953
same,normalized growth,"locus YHR094C, strain hxt1, hits give low values",0.989
same,normalized growth,"locus YHR129C, strain ARP1, hits give low values",0.989
same,normalized growth,"locus YHR142W, strain chs7, hits give low values",1.02
same,normalized growth,"locus YHR200W, strain rpn10, hits give low values",1.02
same,normalized growth,"locus YIL066C, strain RNR3, hits give low values",0.992
same,normalized growth,"locus YIL073C, strain SPO22, hits give low values",1.06
same,normalized growth,"locus YIL125W, strain kgd1, hits give low values",0.997
same,normalized growth,"locus YIR030C, strain dcg1, hits give low values",1
same,normalized growth,"locus YJL092W, strain hpr5, hits give low values",0.967
same,normalized growth,"locus YJL095W, strain BCK1 (second series), hits give low values",0.992
same,normalized growth,"locus YJL095W, strain BCK1, hits give low values",1.01 and 0.953
same,normalized growth,"locus YJL115W, strain asf1, hits give low values",0.94
same,normalized growth,"locus YJL129C, strain trk1, hits give low values",0.797 (active)
same,normalized growth,"locus YJL134W, strain LCB3, hits give low values",0.991
same,normalized growth,"locus YJL154C, strain vps35, hits give low values",0.99
same,normalized growth,"locus YJL164C, strain tpk1, hits give low values",0.999
same,normalized growth,"locus YJL166W, strain qcr8, hits give low values",0.992
same,normalized growth,"locus YJL168C, strain set2, hits give low values",1
same,normalized growth,"locus YJL187C, strain SWE1 (second series), hits give low values",1
same,normalized growth,"locus YJL187C, strain SWE1, hits give low values",0.971
same,normalized growth,"locus YJR043C, strain POL32, hits give low values",0.996
same,normalized growth,"locus YJR066W, strain TOR1, hits give low values",0.884
